# HCMV antiviral – inhibitors of human cytomegalovirus; HFF cells, HCMV-luciferase reporter, 72 h; stronger effect = lower value; activity change, negative = inhibition, % at 57.5 µM; 4.5% of 410,000 active; in the data active = activity change below about -60%; inconclusive = no clear call, values can overlap the other calls; inactive = above about -39%; also: % is scaled to controls: 0 for no effect and ±100 for the full control effect
#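 Compounds were evaluated in HFFs infected with an HCMV luciferase reporter virus (MOI 1 PFU/cell). Luciferase in lysates collected 72 h post infection served as the replication measure.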
# FMDV antiviral – blocks foot and mouth disease virus. Potency, µM (doses to about 57.9 µM), for the others: top-dose activity change, negative = inhibition, hits mostly inhibitors. FMDV antiviral cell-based qHTS. AID 1159524. 1.2% of 410,000 active; calls by dose curve; tested in HEK293T cells; also: read-out not given here; potency is read from the fitted curve at half-maximal effect; % is scaled to controls: 0 for no effect and ±100 for the full control effect; nearly all actives have a fitted effect of over 45% in size
# Lassa entry inh – blocks Lassa virus binding to or entry into cells; Lassa virus pseudotype entry inhibition, cell reporter; Potency, µM (highest dose often 37.9 µM), for the others: at the top dose activity change, negative = inhibition, hits mostly inhibitors; 1.2% of 300,000 active; AID 540256; calls by dose curve; tested in HEK293 cells; also: potency is read from the fitted curve at half-maximal effect; % is scaled to controls: 0 for no effect and ±100 for the full control effect; nearly all actives have a fitted effect of over 50% in size
# HCV inhibitor – inhibitors of hepatitis C virus infection | Huh7.5.1 HCVcc-Cre infection, luciferase reporter, 44 h | Potency, µM (highest dose often 41.8 µM), without a hit: at the highest dose activity change, negative = inhibition, actives largely listed as inhibitors | 3.4% of 340,000 active | AID 651820; active = well fitted inhibition curve with a large enough effect; inconclusive = small, poorly fitted or top-dose-only effect, or another doubt; inactive = no such curve, though single readings can be large or run the other way; also: potency is read from the fitted curve at half-maximal effect; % is scaled to controls: 0 for no effect and ±100 for the full control effect
#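 Reporter virus HCVcc-Cre (~0.5 moi) infects cells exposed to compound; seeding density 1,000 cells/well with 4 h settling beforehand. Luminescence, 15 sec read, taken 44 h post-infection following a 15 min RT substrate incubation.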
# SARS PLP yeast – inhibitors of SARS-CoV papain-like protease in yeast | S. cerevisiae expressing SARS-CoV PLpro, growth rescue | Potency, µM (titrated, usually from 32.9 µM), for the others: top-dose activity, positive = growth rescue, most hits filed as activators | 0.19% of 330,000 active; calls by dose curve; also: potency is read from the fitted curve at half-maximal effect; 0% is about no effect; nearly all actives have a fitted effect of over 55% in size
# Marburg entry inh – inhibitors of Marburg virus binding or cell entry | Marburg virus pseudotyped entry inhibition, cell reporter | Potency, µM (top dose mostly 37.8 µM), without a hit: at the highest dose activity change, negative = inhibition, usual class: inhibitors | 1.8% of 300,000 active | AID 540276; calls by dose curve; tested in HEK293 cells; also: potency is read from the fitted curve at half-maximal effect; % is scaled to controls: 0 for no effect and ±100 for the full control effect
# Starred values were filed as active, the others as inactive; ? = inconclusive; nt = no result shown; ! = repeats disagree; [ ] = another dose, or the depositor's remark. This is a sample that favours compounds with a hit; in the whole collection about 8% have one here.
SMILES,HCMV antiviral,FMDV antiviral,Lassa entry inh,HCV inhibitor,SARS PLP yeast,Marburg entry inh
Cc1cc(NC(=O)Nc2nc3c(s2)CCCCCC3)ccc1Br,-5,-2%,5%[46.1 µM],nt,nt,nt
Cc1c(C(=O)N2CCC(C)CC2)sc2ncnc(N(C)c3ccccc3)c12,-66*,?,-15%,?,-52%,?
Cc1cc(C(=O)NC2CCCc3c2cnn3-c2cccc(C)c2C)n(C)n1 (stereo not given),-40,?,nt,0.32µM*,-2%,nt
Cc1cc(C)c(S(=O)(=O)N2CCCCC2)cc1N(C)S(=O)(=O)c1ccc(Cl)cc1,?,-14%,?,32µM*,-3%,?
COc1ccc(NC(=O)CSc2n[nH]c(-c3ccccn3)n2)cc1,-17,4%,nt,?,-1%,?
O=C(/C=C/c1ccccc1)c1cc(Br)ccc(=O)c1O,-107*,?,?,?,22µM*,20µM*
O=C(NC1CCCC1)C1C(c2ccc(C(F)(F)F)cc2)=Nc2ccccc2N1C(=O)c1cccc(C(F)(F)F)c1 (stereo not given),62,16%,nt,nt,nt,nt
CCCCNc1c(-c2ccc(OC)c(Sc3ccc(OC)cc3)c2)nc2cnccn12,21,?,nt,?,-2%,nt
CCN(CC)C(=O)c1cccc(-c2csc(C(C)(O)c3cccc(F)c3)n2)c1 (stereo not given),?,25µM*,nt,nt,nt,nt
CCCCN(C)CCNC(=O)c1cc(-c2ccc(Cl)s2)nc2ccccc12,-101*,-23%,?,nt,nt,-9%[46.1 µM]
COC(=O)C(c1ccccc1)(c1cn(C)c2ccccc12)C(Nc1ccccc1)c1ccc(Br)cc1 (stereo not given),-19,nt,nt,nt,nt,nt
O=C(Nc1ccc(Cl)cc1)c1csc(N2CCN(Cc3ccccc3)C2=O)n1,-12,nt,nt,nt,nt,nt
CCN1/C(=C/c2ccc3cc(C)ccc3[n+]2CC)Sc2cc(C)ccc21,-100*,?,nt,2.5µM*,-26%,nt
CC1CN(C(=O)c2cc(S(=O)(=O)N3CCCC3)ccc2Cl)CC(C)O1 (stereo not given),7,11%,nt,5%,-2%,nt
O=C(Nc1ccnn1C1CCN(Cc2ccc3nonc3c2)CC1)c1cccc(F)c1,0,12%,nt,?,-4%,nt
CCOC(=O)N1CCN(C(=O)CSCC(=O)Nc2nc(-c3ccc(C)cc3)cs2)CC1,5,-21%,nt,11µM*,0%,nt
CCn1nc(-c2ccccc2)c(-c2ccccc2)c(C(=O)Nc2ccccc2C(N)=O)c1=O,23,-7%,7%[46.1 µM],nt,nt,-16%[46.1 µM]
CCCCNC(=O)c1ccc(CS(=O)(=O)c2ccc(OC)cc2)o1,5,-26%,nt,-2%,5%,nt
CCOC(=O)c1c(C)oc2nc(C)nc(N3CCN(c4ccccc4F)CC3)c12,6,?,14%[46.1 µM],nt,nt,nt
Cc1ccc(-c2csc(NC(=O)c3ccc4c(=O)n5c(nc4c3)CCCCC5)n2)cc1,-66*,7.9µM*,?,?,?,?
CS(=O)(=O)c1cccc(C(=O)Nc2ccc(S(=O)(=O)N3CCCCC3)cc2)c1,-63*,-14%,1%,4.5µM*,-3%,4%
Cc1c(/C(O)=C2\C(=O)C(=O)N(CCN3CCOCC3)[C@H]2c2cccnc2)cnn1-c1ccccc1,nt,nt,nt,nt,nt,0%
COc1ccc(OCCSc2nc(-c3ccccc3)cc(=O)[nH]2)cc1,?,-16%,12%[46.1 µM],6%,1%,-1%[46.1 µM]
Cc1nc2cc(NC(=O)c3ccc([N+](=O)[O-])s3)ccc2s1,-94*,11%,?,?,2%,?

# Screens (PubChem BioAssay)
